# Assay results: PubChem BioAssay AID900 (National Center for Advancing Translational Sciences (NCATS), 2007)
# Values joined by “and” are separate entries in the source; they are usually repeats but may differ in a detail not shown here. Equal values may be shown once. Hit rate of the full screen: of about 75,000 compounds, about 20 (0.03%) were called active. Roughly 1% stayed inconclusive and do not appear here. The list is a sample of the results. Unmarked numbers belong to inactive results. Calls follow the shape of the dose curve; as a rule, active = well fitted inhibition curve with a large enough effect; inconclusive = small, poorly fitted or top-dose-only effect; inactive = flat fitted curve, though single readings scatter.
# Target: Caspase-1 (Homo sapiens) (UniProt P29466)
# Experiment: qHTS Assay for Allosteric/Competitive Inhibitors of Caspase-1
# Details: Caspase-1 enzyme, Ac-WEHD-AFC fluorogenic rate; series mostly up to 57.5 µM; activity change, negative = inhibition: at the top concentration
# Excerpt: NIH Molecular Libraries Screening Centers Network [MLSCN]
# NIH Chemical Genomics Center [NCGC]
# PI Name: Dr. James Wells,
# Dr. Enrique Perez-Paya, Dr.Janice Williams, Dr. Dennis Wolan, a person
# The caspases (Cysteine Aspartyl Protease) comprise a related family of 14 dimeric proteases that are critical mediators of apoptosis (programmed cell death) and inflammation. The caspases represent an important class of drug targets for stroke, ischemia, cancer and inflammatory diseases. […] One goal of this project was to identify compounds that act as allosteric inhibitors via stabilizing the procaspase form of the enzyme. Previous work in Well's laboratory has shown that such allosteric inhibitors can be identified and these act by binding at the dimer interface of enzyme (Hardy, Lam et al., 2004).
# The biochemical assay was configured using purified caspase 1 at a high enzyme concentration to promote formation of the homodimers and thus facilitate the identification of allosteric inhibitors. The overall goal was to identify reversible inhibitors with better drug-like properties than the currently available set of aspartyl-containing peptidomimetics that covalently bind the active site. Caspase 1 was assayed using the profluorescent substrate Ac-WEHD-AFC. After initiation of the assay with substrate the plates were rapidly read using an automated robotic system (Kalypsys, Inc.) to maintain consistent timing. A kinetic mode of detection was used where the initial rate was collected (estimated final product formation was ~10%). Compounds were screened as a concentration-titration series that ranged from 57 uM to 0.7 nM. Below is the protocol used for caspase 1.
# NCGC Assay Protocol Summary:
# Caspase 1 was prepared in buffer (50 mM HEPES pH 7.5, 50 mM KCl, 200 mM NaCl, 10 mM DTT, 0.1% CHAPS) at a concentration of 66.6 nM and 3 uL was dispensed to all wells using black solid Kalypsys 1536-well plates. 20 nL of DMSO containing compounds was added using a pin-tool (Kalypsys Inc.) to columns 5-48. Then 20 nL of DMSO solution from a control plate was added to columns 1-4. Controls were: Column 1, 16 point titration with each concentration in duplicate (1:1 dilutions in DMSO; final starting concentration was 57 uM) of the caspase 1 inhibitor Ac-WEHD-CHO (Alexis Biochemicals); Column 2, a 16 point titration with each concentration in duplicate of the free AFC fluorophore prepared in DMSO (Alexis Biochemicals), final starting was 40 uM; Column 3 neutral (DMSO only) control; Column 4: DMSO alone, to serve as a negative control (no substrate was added). Then 1 uL of 20 uM the substrate Ac-WEHD-AFC (Alexis Biochemicals) prepared in the same buffer was dispensed to all wells except columns 2 and 4 and the plates were immediately transferred (< 1 min) to the Viewlux. The plates were then exposed using 405 nm excitation/520 nm emission filters for 4 sec and read at 20 sec intervals for 3 min. Final enzyme concentration was 50 nM and the final substrate concentration was 5 uM.
# Concentration-response curves were fitted to the data calculated from slope of the linear regression of fluorescent intensity versus time (the rate). The concentration-effect curves were then classified based on curve quality (r2), response magnitude and degree of measured activity. […] Inconclusive compounds had appreciable concentration-dependent effects on both the measured rate and the interpolated basal fluorescence intensity at the start of the reaction but where the basal fluorescent intensity was marginal (e.g. < 10-fold). Inconclusive compounds also encompass highly fluorescent compounds (>100-fold increases in fluorescent intensities values relative to controls) where artificial concentration-dependent decreases in the rate occurred at high compound concentrations due to fluorescent interferences.
# Keywords: Caspase 1, proteases, profluorescent, MLSMR, MLSCN, NIH Roadmap, qHTS, NCGC
row,SMILES,"activity change, negative = inhibition"
1,CC(C)N(CCNC(=O)c1ccc(-n2c(=O)c(=O)[nH]c3ccccc32)cc1)C(C)C,-4.26%
2,Cc1ccccc1CSCC(=O)NC(=O)NC(C)(C)C,0.035%
3,O=C(O)CCC(=O)NCc1ccc2[nH]c3c(c2c1)CCCC3,-11.4%
4,CCn1ncc(C2=NOC(C(=O)Nc3ccccc3C(=O)OC)C2)c1C (stereo not drawn),-4.14%
5,CO[C@H]1COC(=O)[C@@H](C)NC(=O)C/C=C\[C@@H](C)[C@H](OC)COC(=O)C/C=C\[C@@H]1C,1.2% [at 11.5 µM]
6,CO/N=C\[C@@H](C)[C@H](OCc1ccccc1)C(C)C,1.85% [at 11.5 µM]
7,CC(=O)OCC(=O)C1CCC2C3CCC4=CC(=O)CC[C@@]4(C)C3CC[C@]12C (stereo partly drawn),2.9%
8,CC(C)[C@@H](OCc1ccccc1)[C@H](C)/C=N\OC[C@@H](C)[C@H](OCc1ccccc1)C(C)C,-1.54% [at 11.5 µM]
9,COC(=O)CC1C(C)(C)C(OC(C)=O)C2CC3=C4CC(=O)OC(c5ccoc5)[C@]4(C)CCC3[C@@]1(C)C2=O (stereo partly drawn),0.908%
10,O=C(CSc1nc2ccccc2[nH]1)c1cccs1,1.91%
11,CC(=O)Oc1c2c(c3c(c1CC=C(C)C)O[C@@]14C(=CC5CC1C(C)(C)OC4(C/C=C(\C)C(=O)O)C5=O)C3=O)OC(C)(CCC=C(C)C)C=C2 (stereo partly drawn),-4.73%
12,Cc1cc(C)cc(C#CC2C=CC(Oc3ccc(C4CCCC4)cc3)C(CO)O2)c1 (stereo not drawn),-0.183% [at 11.5 µM]
13,Cc1sc2c(c1C)c(=O)n(-c1ccccc1)c1nncn21,0.0448%
14,CC(C)CN1CCc2nc(-c3ccccc3)c3c(c2C1)COC(C)C3 (stereo not drawn),-0.646% [at 11.5 µM]
15,C=CCOC(=O)C(C(C)=O)C(NC(=O)OC)c1ccccc1 (stereo not drawn),-2.17% [at 11.5 µM]
16,COc1c(C(C)C)oc2cc3oc(=O)ccc3cc12,-1.57%
17,Cc1oc(C)c(C(=O)NCCCC(=O)O)c1C(=O)NCCCC(=O)O,0.175%
18,CC(CCC(=O)O)C1CCC2C3C(O)C[C@@H]4CC(O)CC[C@@]4(C)C3CC[C@@]12C (stereo partly drawn),inactive
19,CN(C)CCc1c[nH]c2ccc(Cn3cncn3)cc12,-1.76%
20,Nc1ncn(C2OC(CO)C(O)C2O)c(=O)n1 (stereo not drawn),-1.92%
21,Cc1occc1C(=O)Nc1nnc(C2CCCCC2)s1,-2.34%

row,SMILES,"activity change, negative = inhibition"
1,Oc1ccc2c(c1)OCC1c3cc4c(cc3OC21)OCO4 (stereo not drawn),-0.0099%
2,C#CCC(C(=O)OC)(C(=O)OC)C(C[N+](=O)[O-])c1ccccc1 (stereo not drawn),-0.949% [at 11.5 µM]
3,O=C(c1cccs1)N1CCN(Cc2ccc3c(c2)OCO3)CC1,-3.62%
4,C=C[C@](C)(O)CCC1C(=C)CCC2[C@@](C)(CO)CCC[C@@]12C (stereo partly drawn),1.13%
5,C=C1C([C@@]2(C)C(OC(C)=O)CC(=O)O[C@@](C)(COC(C)=O)C2CC(=O)OC)C(OC=O)C(OC(=O)C(O)C(C)CC)[C@]2(C)C(c3ccoc3)CC(=O)C12O (stereo partly drawn),-0.335%
6,CSc1ccc(Cl)c(C(=O)OCC(=O)N2CC(C)OC(C)C2)c1 (stereo not drawn),-2.09%
7,CC(C)(C)c1ccc(OC2C=CC(C#Cc3ccccc3)OC2CO)cc1 (stereo not drawn),-6.01% [at 11.5 µM]
8,COc1cccc([C@H]2Oc3ccc(OC)cc3/C(=N\OCC[C@@H]3C=C[C@H](OC(C)=O)[C@H](COC(C)=O)O3)[C@@H]2O)c1,-0.817% [at 11.5 µM]
9,CC(=O)OCCC(C)C,-2.94%
10,CCCNC(=O)OC[C@@H]1O[C@H](c2ccccc2)C=C[C@@H]1Oc1ccc(OC)cc1,-0.962% [at 11.5 µM]
11,CO[C@H]1COC(=O)C/C=C\[C@H](C)COC(=O)[C@@H](OCc2ccccc2)/C=C\[C@@H]1C,-1.1% [at 11.5 µM]
12,C=CCNC(=O)CCCC(=O)NCC=C,-0.805%
13,Oc1cc(O)c2c(c1)OC(c1ccc(O)c(O)c1)C(O)C2 (stereo not drawn),-1.07%
14,Cn1c(=O)n2n(c1=O)[C@H]1[C@H](O)[C@H]3O[C@H]3C(=O)[C@H]1CC2,1.82% [at 11.5 µM]
15,N#Cc1c(/N=C/N2CCCC2)oc(-c2ccccc2)c1-c1ccccc1,-3.24%
16,O=C(c1ccc(-n2cnnn2)cc1)N1CCN(C(c2ccccc2)c2ccccc2)CC1,-2.39%
17,CC(C)CO/N=C1/C[C@@H](O)[C@@H](O)[C@@H]2[C@@H]3C(=O)N(C[C@@H]4CCCO4)C(=O)[C@H]3CC[C@@H]12,-2.12% [at 11.5 µM]
18,COC(=O)c1ccc(C(NC(=O)OCc2ccccc2)/C(C)=C/[C@@H](C)C(=O)NCc2cc(C)on2)cc1 (stereo partly drawn),-1.01%
19,COC(=O)[C@@H]1C[C@@]2(O)[C@H](O)[C@H](O)[C@H](O)C[C@H]2N1Cc1ccc(C)s1,1.18%
20,OC(CCl)CCl,-4.21%
21,CCCn1c(-c2ccc(F)cc2)nc2c(NC3CCN(Cc4ccccc4)C3)nc(C)nc21 (stereo not drawn),-1.74%

row,SMILES,"activity change, negative = inhibition"
1,CO[C@@H]1COC(=O)C/C=C\[C@H](C)[C@@H](NS(=O)(=O)c2ccc(C)cc2)COC(=O)C/C=C\[C@@H]1C,2.78% [at 11.5 µM] and -1.73% [at 11.5 µM]
2,COC(=O)C1=C(N)Oc2cc(C)oc(=O)c2C1c1cccnc1 (stereo not drawn),-0.354%
3,COC(=O)C(C(=O)OC)[C@@H]1CCCC(=O)C1,-6.21% [at 11.5 µM]
4,CO[C@H]1COC(=O)CCC[C@@H](C)[C@H](OC)COC(=O)[C@@H](C)NC(=O)C/C=C\[C@@H]1C,-4.01% [at 11.5 µM]
5,CC(C)C(NC(=O)OCc1ccccc1)C(=O)OCC(=O)N1C(C)CCCC1C (stereo not drawn),2.43%
6,Cc1c(O)cc(O)c2c(=O)c(-c3ccc(O)cc3)coc12,4%
7,C/C(CCN1CCCCc2nc(C)c(C)cc21)=N\O[C@@H](C)c1cn([C@@H]2COC[C@@H]2O)nn1,-3.82% [at 11.5 µM]
8,Cc1cc(NC(=O)COn2nnc3ccccc32)no1,-0.927%
9,CCC1=C(OC(=O)N(CC)CC)N2C(=O)OC(=NCCc3c[nH]c4ccccc34)[C@]2(C)[C@H]2C1=CC[C@H]1C(=O)N(CC)C(=O)[C@H]12,-2.1%
10,C/C(CCN1CCc2nc(-c3ccccc3)c(-c3ccccc3)cc2C1)=N\O[C@@H](C)c1cn([C@@H]2COC[C@@H]2O)nn1,-2.17% [at 11.5 µM]
11,CCCN1Cc2cccc(C(=O)NCc3ccccc3)c2C1=O,0.937%
12,COC(=O)C1=C(C)N(Cc2ccccc2)C2=C3C(=O)N(c4ccccc4)C(=O)C3[C@@](O)(C(=O)OC)C(=O)N2C1c1ccccc1 (stereo partly drawn),2.38% [at 11.5 µM]
13,CCS(=O)(=O)N(C)[C@@H]1c2cc(C#N)ccc2OC(C)(C)[C@H]1O,inactive
14,CC(C)C(N)C(=O)OCCOCn1cnc2c(=O)[nH]c(N)nc21 (stereo not drawn),1.53%
15,CN(CCOc1ccc(CC2SC(=O)NC2=O)cc1)c1ccccn1 (stereo not drawn),0.247%
16,CC(C)C(=O)Nc1cccc(C(=O)Nc2ccc3c(c2)OCO3)c1,-1.84%
17,O=C(O)C(O)[C@@](O)(Cc1ccc(O)cc1)C(=O)O (stereo partly drawn),1.66%
18,CCOC(=O)C1C(=O)C=C(c2ccc(OC)cc2)CC1c1ccco1 (stereo not drawn),-17%
19,COc1ccc(/C=C/NC(=O)Cc2ccc(OC)c(OC)c2)cc1,-0.944% [at 11.5 µM] and -1% [at 11.5 µM]
20,C=CC(=O)c1ccc2ccccc2c1,-1.84%
21,CC1(C)OC2CO[C@]3(COS(N)(=O)=O)OC(C)(C)OC3C2O1 (stereo partly drawn),-0.898%

row,SMILES,"activity change, negative = inhibition"
1,O=C(c1cnccn1)N1CCC2(CCCN(Cc3ccccc3)C2)CC1,-0.443%
2,CCN1CCCC1CNC(=O)Cn1cnc2ccc(S(=O)(=O)N3CCC(C)CC3)cc2c1=O (stereo not drawn),-9.64%
3,CCCCNc1nc(C)nc2c1nc(-c1ccccc1)n2CCCCN(CC)CC,-0.324%
4,CC1OC(OCC2OC(Oc3c(-c4ccc(O)c(O)c4)oc4cc(O)cc(O)c4c3=O)C(O)C(O)C2O)[C@@H](O)C(O)C1O (stereo partly drawn),-2.04%
5,COc1ccc(CCC(=O)c2c(O)cc(OC3OC(CO)C(O)C(O)C3O[C@@H]3OC(C)C(O)C(O)C3O)cc2O)cc1O (stereo partly drawn),-0.654%
6,CC(=O)OCC1OC(C#CCCCc2ccccc2)C=CC1OC(C)=O (stereo not drawn),-0.276% [at 11.5 µM] and -3.22% [at 11.5 µM]
7,CN(C)CCCCNC(=O)c1ccc(Cc2nc3ccccc3[nH]2)cc1,-0.198%
8,COC(=O)c1ccc(C23CC4(C2)[C@H](CN(Cc2cccnc2)[C@@H]4c2ccccc2)C3c2ccc(Cl)nc2)cc1 (stereo partly drawn),-0.327%
9,CN(C)/C=N/c1cc(=O)n(C)c(=O)n1CC1CC1,-0.404%
10,CS(=O)(=O)N(CC(=O)NCc1ccco1)c1ccc2c(c1)OCO2,-0.19%
11,CO[C@H]1COC(=O)[C@H](Cc2ccccc2)NC(=O)C/C=C\[C@@H](C)[C@H](OC)COC(=O)C/C=C\[C@@H]1C,-1.56% [at 11.5 µM]
12,O=C1NS(=O)(=O)c2ccccc21,1.43%
13,CC1(C)C=CC(=O)[C@]2(C)C1CC(=O)[C@]1(C)C2CC[C@@]2(C)C(c3ccoc3)OC(=O)C3OC321 (stereo partly drawn),-0.79%
14,CC(=O)OCC(=O)[C@@]1(O)CCC2C3CCC4=CC(=O)CC[C@]4(C)C3C(=O)C[C@]21C (stereo partly drawn),-0.497%
15,COC1[C@H](OC(N)=O)C(O)[C@H](Oc2ccc3c(O)c(NC(=O)c4ccc(O)c(CC=C(C)C)c4)c(=O)oc3c2C)OC1(C)C (stereo partly drawn),-0.344%
16,CC(CCO)Nc1nc2c([nH]1)c(=O)n(C)c(=O)n2C (stereo not drawn),-0.389%
17,C=CCN(c1ccc(C(N)=O)cc1)S(C)(=O)=O,1.76%
18,CCCCNc1nc2c(c(=O)[nH]c(=O)n2C)n1CCOc1ccccc1,1.95%
19,CCCc1nc2c(C)cc(-c3nc4ccccc4n3C)cc2n1Cc1ccc(-c2ccccc2C(=O)O)cc1,-1.74%
20,CCc1c(C)sc(NC(=O)OC)c1C(=O)N1CCOCC1,-1.76%
